Test results reported in PubChem BioAssay (Tox21).
Results filed as inconclusive are left out. The source made the active and inactive calls. Unless noted, the call rests on the fitted dose curve; in most records, active means well fitted curve in the direction sought with a large enough effect in the repeat runs; inconclusive means weak or mixed curves; inactive means no such curve, though single readings can be large; an effect the other way counts as inactive or inconclusive.

How the values were obtained:
[1] = qHTS assay to identify small molecule antagonists of the estrogen receptor alpha (ER-alpha) signaling pathway using the BG1 cell line in the presence of 0.1 nM 17-beta-estradiol - cell viability counter screen (AID 1259241); further: nearly all actives have a fitted effect of over 40% in size; further: potency means the concentration at half of the fitted maximal effect
Summary of the method: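 Live-cell protease activity (CellTiter-Fluor fluorescence, 30 min) was read in the same wells after VM7Luc4E2 cells had been exposed to compounds with 0.1 nM 17beta-estradiol for 22 hr at 37C.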

[2] = qHTS assay to identify small molecule antagonists of the androgen receptor (AR) signaling pathway using the MDA cell line in the presence of 0.5 nM R1881 - cell viability counter screen (AID 1259242); further: nearly all actives have a fitted effect of over 45% in size
Summary of the method: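 Human breast carcinoma MDA-kb2 cells, cultured without CO2, receive compounds alongside 0.5 nM (final) R1881 agonist. After 16 hr at 37C, viability is taken as live-cell protease signal.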

[3] = qHTS assay to identify small molecule HDAC inhibitors (AID 1259364);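 further: wild-type HCT-116 cells with endogenous class I/II HDAC activity; top concentration of the series differs between compounds; nearly all actives have a fitted effect of over 45% in size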
Summary of the method: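 After a 2 hr compound incubation (37C, 5% CO2), HCT-116 cells seeded at 1,500/well the day before received HDAC-Glo reagent; signal read as luminescence after 30 min at room temperature.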

[4] = qHTS assay to identify small molecule HDAC inhibitors - cell viability counter screen (AID 1259365); further: series mostly up to about 92 µM; nearly all actives have a fitted effect of over 50% in size
Summary of the method: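 HCT-116 (wild type), 1,500 cells/well, overnight 37C/5% CO2; compound in DMSO 2hr; CellTiter-Glo 30min RT; luminescence read.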

[5] = qHTS assay to identify small molecule agonists of the sonic hedgehog signaling (Shh) pathway - cell viability counter screen (AID 1259366); further: nearly all actives have a fitted effect of over 50% in size; further: potency means the concentration at half of the fitted maximal effect
Summary of the method: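 CellTiter-Fluor fluorescence read-out, 1 hr at 37C, added after 23hr compound exposure. Cells: 3T3 Gli1-Luc, an NIH/3T3 clone with stably integrated Gli1-Luc reporter, plated 4hr before compound.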

[6] = qHTS assay to identify small molecule agonists of the sonic hedgehog signaling (Shh) pathway (AID 1259368; calls by dose curve;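 further: NIH/3T3-derived 3T3Gli1-Luc cells carrying a stable Gli1-driven firefly luciferase reporter; series mostly up to about 92 µM; nearly all actives have a fitted effect of over 15% in size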)
Summary of the method: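 Stable NIH/3T3 Gli1-Luc reporter clone; 24 hr cpd exposure after a 4 hr settling period; luminescence endpoint.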

[7] = qHTS assay to identify small molecule antagonists of the sonic hedgehog signaling (Shh) pathway (AID 1259369; calls by dose curve; further: nearly all actives have a fitted effect of over 45% in size)
Summary of the method: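 Gli1 transcriptional reporter (firefly Luc) in NIH/3T3 background, conditioned-medium activated. 24hr exposure, luminescence endpoint.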

[8] = qHTS assay to identify small molecule agonists of the estrogen receptor beta (ER-beta) signaling pathway - cell viability counter screen (AID 1259380); further: nearly all actives have a fitted effect of over 30% in size
Summary of the method: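 In this qHTS counter screen, HEK293T cells carrying an ER-beta/UAS beta-lactamase reporter, grown in 2% charcoal-stripped FBS, received compound for 16 hr; ATP-based CellTiter-Glo luminescence was then read after 30 min at room temperature.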

[9] = qHTS assay to identify small molecule antagonists of the estrogen receptor beta (ER-beta) signaling pathway - cell viability counter screen (AID 1259382); further: series mostly up to about 92 µM; nearly all actives have a fitted effect of over 55% in size
Summary of the method: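 HEK293T ER-beta-UAS-bla, 2% charcoal-stripped FBS; compounds + 1nM E2 16 hr 37C; CellTiter-Glo luminescence, 30 min RT.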

[10] = qHTS assay to identify small molecule agonists or antagonists of the thyroid stimulating hormone receptor (TSHR) signaling pathway - wild type cell line counter screen (AID 1259384; calls by dose curve)
Summary of the method: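 Wild-type Hek293 cells, 800/well, 18 h at 37C, then compound with Ro20-1724 for 30 min RT. cAMP by HTRF (cAMP-d2/anti-cAMP cryptate), 1 h RT, fluorescence read. 15 concentrations, triplicates.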

[11] = molecular target: Thyrotropin receptor (Homo sapiens) (UniProt P16473); assay: qHTS assay to identify small molecule antagonists of the thyroid stimulating hormone receptor (TSHR) signaling pathway (AID 1259385; calls by dose curve; further: nearly all actives have a fitted effect of over 20% in size)
Summary of the method: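 TSHR-HEK293 cells (800/well) plated 18 h, then compounds with Ro20-1724 and TSH at 1.5 ng/mL final, 30 min at room temperature. cAMP quantified by HTRF (cAMP-d2/anti-cAMP-cryptate, 1 h); 15 concentrations in triplicate.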

[12] = molecular target: Estrogen receptor (Homo sapiens) (UniProt P03372); assay: qHTS assay to identify small molecule antagonists of the estrogen receptor alpha (ER-alpha) signaling pathway using the BG1 cell line in the presence of 0.1 nM 17-beta-estradiol (AID 1259244); further: nearly all actives have a fitted effect of over 50% in size
Summary of the method: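 Seeding of stripped-serum-adapted VM7Luc4E2 cells, 24 h attachment, compound transfer, then 0.1 nM final 17beta-estradiol; after 22 h incubation, ONE-Glo reagent and luminescence reading.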

[13] = qHTS assay to identify small molecule antagonists of the sonic hedgehog signaling (Shh) pathway - cell viability counter screen (AID 1259367); further: nearly all actives have a fitted effect of over 55% in size; further: potency means the concentration at half of the fitted maximal effect
Summary of the method: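 Tox21 library chemicals were tested on a Gli1-Luc NIH/3T3 clone (2,000 cells/well) stimulated by conditioned medium; viability was quantified as fluorescence from CellTiter-Fluor reagent added at 23 hr.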

[14] = molecular target: Estrogen receptor beta (Homo sapiens) (UniProt Q92731); assay: qHTS assay to identify small molecule agonists of the estrogen receptor beta (ER-beta) signaling pathway (AID 1259377; active means well fitted activation curve with a large enough effect in the signal ratio in the repeat runs, not every such curve was filed as active; the % refers to the signal ratio)
Summary of the method: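 Beta-lactamase reporter readout: fluorescence of LiveBLAzer B/G FRET substrate after 2 h at room temperature, following 16 h compound treatment of ER-beta-UAS-bla HEK293T cells at 37C in 2% charcoal-stripped FBS medium.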

[15] = molecular target: Estrogen receptor (Homo sapiens) (UniProt P03372); assay: qHTS assay to identify small molecule agonists of the estrogen receptor alpha (ER-alpha) signaling pathway in the presence of an antagonist (AID 1259383; calls by dose curve; further: top concentration of the series differs between compounds; nearly all actives have a fitted effect of over 15% in size)
Summary of the method: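 ER-alpha agonism measured under antagonist challenge: 10.0nM ICI-182,780 (final) plus compound, 15 concentrations, 22hr, VM7Luc4E2 ERE-luciferase cells. Read by luminescence.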

[16] = qHTS assay to identify small molecule agonists of the androgen receptor (AR) signaling pathway in the presence of an antagonist - cell viability counter screen (AID 1259379); further: nearly all actives have a fitted effect of over 25% in size; further: potency means the concentration at half of the fitted maximal effect;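 on activity change, negative = cytotoxicity: MDA-kb2 human breast cancer cells carrying an MMTV luciferase reporter; series mostly up to about 92 µM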
Summary of the method: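 Counter screen for cell viability run in parallel with the AR agonist-mode luciferase assay. MDA-kb2 cells were co-treated with nilutamide (3.0uM final) and compounds, then incubated 16 hr at 37C, and CellTiter-Fluor fluorescence was measured.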

[17] = molecular target: Androgen receptor (Homo sapiens) (UniProt P10275); assay: qHTS assay to identify small molecule antagonists of the androgen receptor (AR) signaling pathway using the MDA cell line in the presence of 0.5 nM R1881 (AID 1259243); further: nearly all actives have a fitted effect of over 50% in size
Summary of the method: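 Cells: MDA-kb2 (MMTV-luc). Stimulus: 0.5 nM R1881. Time: 16 hr, 37C, no CO2. Detection: ONE-Glo luminescence after 30 min at RT.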

[18] = molecular target: Estrogen receptor beta (Homo sapiens) (UniProt Q92731); assay: qHTS assay to identify small molecule antagonists of the estrogen receptor beta (ER-beta) signaling pathway (AID 1259378; active means well fitted inhibition curve with a large enough effect in the signal ratio in the repeat runs, not every such curve was filed as active; the % refers to the signal ratio)
Summary of the method: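 ER-beta-UAS-bla HEK293T cells in 2% charcoal-stripped FBS medium treated with compound plus 1nM final 17-beta-estradiol for 16 hr at 37C. Beta-lactamase reporter read by FRET substrate fluorescence after 2 hours at room temperature.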
On the % scale 0 is the no-effect control and ±100 the full control effect.

Chain of Thyrotropin receptor (Homo sapiens) (P16473 whole entry, looked up): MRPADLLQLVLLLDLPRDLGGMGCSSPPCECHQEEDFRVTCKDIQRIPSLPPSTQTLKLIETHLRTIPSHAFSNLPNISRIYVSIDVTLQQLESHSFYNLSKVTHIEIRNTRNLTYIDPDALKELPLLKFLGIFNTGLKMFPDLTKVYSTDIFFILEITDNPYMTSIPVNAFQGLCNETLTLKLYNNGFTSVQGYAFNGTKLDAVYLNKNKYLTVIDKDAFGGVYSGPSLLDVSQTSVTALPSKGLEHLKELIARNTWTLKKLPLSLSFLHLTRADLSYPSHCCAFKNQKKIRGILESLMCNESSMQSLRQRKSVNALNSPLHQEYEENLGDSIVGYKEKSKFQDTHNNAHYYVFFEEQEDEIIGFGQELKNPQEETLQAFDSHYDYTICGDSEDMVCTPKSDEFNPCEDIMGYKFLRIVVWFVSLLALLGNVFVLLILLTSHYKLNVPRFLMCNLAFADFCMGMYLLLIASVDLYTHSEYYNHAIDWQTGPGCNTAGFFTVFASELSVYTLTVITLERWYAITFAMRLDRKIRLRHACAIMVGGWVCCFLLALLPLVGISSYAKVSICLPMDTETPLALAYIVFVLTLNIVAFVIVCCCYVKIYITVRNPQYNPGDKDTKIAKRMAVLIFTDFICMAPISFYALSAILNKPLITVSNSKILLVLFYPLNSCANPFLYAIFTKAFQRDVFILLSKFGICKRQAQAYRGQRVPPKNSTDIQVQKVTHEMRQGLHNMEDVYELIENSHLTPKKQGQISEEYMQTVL
Chain of Estrogen receptor beta (Homo sapiens) (Q92731 whole entry, looked up): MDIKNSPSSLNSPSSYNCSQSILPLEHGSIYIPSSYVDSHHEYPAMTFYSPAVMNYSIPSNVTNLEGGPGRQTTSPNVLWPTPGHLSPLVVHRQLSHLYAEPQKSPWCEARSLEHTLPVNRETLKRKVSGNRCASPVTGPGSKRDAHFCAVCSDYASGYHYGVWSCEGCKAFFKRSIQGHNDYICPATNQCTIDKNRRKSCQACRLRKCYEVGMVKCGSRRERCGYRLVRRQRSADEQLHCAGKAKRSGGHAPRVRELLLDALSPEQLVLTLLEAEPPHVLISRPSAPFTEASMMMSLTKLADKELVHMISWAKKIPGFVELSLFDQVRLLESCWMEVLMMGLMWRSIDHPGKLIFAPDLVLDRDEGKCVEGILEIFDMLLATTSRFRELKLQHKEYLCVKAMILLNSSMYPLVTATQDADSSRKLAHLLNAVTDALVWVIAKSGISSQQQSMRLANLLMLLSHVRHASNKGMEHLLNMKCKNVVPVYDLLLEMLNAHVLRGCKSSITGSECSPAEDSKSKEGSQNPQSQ
Chain of Estrogen receptor (Homo sapiens) (P03372 whole entry, looked up): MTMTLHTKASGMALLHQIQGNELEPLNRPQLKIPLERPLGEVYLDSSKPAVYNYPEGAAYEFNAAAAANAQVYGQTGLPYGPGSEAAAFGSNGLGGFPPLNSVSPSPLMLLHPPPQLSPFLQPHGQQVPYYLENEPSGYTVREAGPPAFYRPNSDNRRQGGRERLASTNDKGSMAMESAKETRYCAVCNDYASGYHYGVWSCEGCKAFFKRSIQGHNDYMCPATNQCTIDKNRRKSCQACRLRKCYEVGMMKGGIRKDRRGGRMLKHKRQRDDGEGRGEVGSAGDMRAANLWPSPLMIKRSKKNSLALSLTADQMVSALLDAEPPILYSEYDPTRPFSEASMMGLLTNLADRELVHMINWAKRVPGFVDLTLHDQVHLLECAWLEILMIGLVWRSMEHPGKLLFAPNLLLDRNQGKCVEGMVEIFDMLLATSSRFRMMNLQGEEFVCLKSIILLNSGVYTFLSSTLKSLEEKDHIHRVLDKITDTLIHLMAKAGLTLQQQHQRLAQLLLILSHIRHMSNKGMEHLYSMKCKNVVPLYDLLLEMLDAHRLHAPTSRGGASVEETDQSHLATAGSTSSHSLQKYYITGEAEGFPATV
Chain of Androgen receptor (Homo sapiens) (P10275 whole entry, looked up): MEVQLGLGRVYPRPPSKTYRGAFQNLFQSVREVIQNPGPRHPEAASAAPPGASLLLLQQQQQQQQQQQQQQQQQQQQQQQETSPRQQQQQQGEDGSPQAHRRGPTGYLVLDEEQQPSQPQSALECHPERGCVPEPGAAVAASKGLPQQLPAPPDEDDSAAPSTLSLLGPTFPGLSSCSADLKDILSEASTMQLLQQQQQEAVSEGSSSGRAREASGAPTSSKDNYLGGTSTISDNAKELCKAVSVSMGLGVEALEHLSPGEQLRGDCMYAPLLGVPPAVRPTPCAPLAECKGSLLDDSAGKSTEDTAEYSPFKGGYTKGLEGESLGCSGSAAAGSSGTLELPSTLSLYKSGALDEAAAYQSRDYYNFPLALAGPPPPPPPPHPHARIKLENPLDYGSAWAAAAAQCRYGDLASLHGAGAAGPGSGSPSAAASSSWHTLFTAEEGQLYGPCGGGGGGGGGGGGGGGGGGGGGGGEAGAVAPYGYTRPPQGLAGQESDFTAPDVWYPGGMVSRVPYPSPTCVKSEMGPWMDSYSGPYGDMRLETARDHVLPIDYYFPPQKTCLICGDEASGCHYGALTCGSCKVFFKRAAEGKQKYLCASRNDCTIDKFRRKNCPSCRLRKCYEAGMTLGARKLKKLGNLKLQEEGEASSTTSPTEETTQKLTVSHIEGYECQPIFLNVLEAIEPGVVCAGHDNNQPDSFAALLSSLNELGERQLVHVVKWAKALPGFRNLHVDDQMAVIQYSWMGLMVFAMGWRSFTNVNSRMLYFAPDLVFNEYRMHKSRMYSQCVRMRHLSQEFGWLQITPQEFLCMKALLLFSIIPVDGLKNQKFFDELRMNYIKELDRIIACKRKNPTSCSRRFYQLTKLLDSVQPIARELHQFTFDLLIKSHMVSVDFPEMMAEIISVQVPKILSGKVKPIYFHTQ

COC(=O)C1CC(=O)C(C(=O)OC)CC1=O (configuration not stated)
inactive: activity change, negative = cytotoxicity [1] 7.13% [at 8.39 µM] | viability change, negative = cytotoxic [2] 1.05% [at 8.39 µM] | activity change, negative = inhibition [3] -0.18% [at 8.39 µM] | activity change, negative = cytotoxicity [4] 0.106% [at 8.39 µM] | viability change, negative = cytotoxic [5] 11.2% [at 8.39 µM] | activity change [6] -2.11% [at 8.39 µM] | activity change, negative = inhibition [7] 0.93% [at 8.39 µM] | activity change, negative = cytotoxicity [8] -5.74% [at 8.39 µM] | activity change, negative = cytotoxicity [9] 5.88% [at 8.39 µM] | cAMP activity change [10] 2.64% [at 8.39 µM] | activity change, negative = inhibition [11] 0.232% [at 8.39 µM]

CCOc1cc([N+](=O)[O-])c(OCC)cc1N1CCOCC1
inactive: outcome [2] | Potency [12] | Potency [3] | outcome [4] | Potency [5] | Potency [13] | outcome [6] | Potency [7] | Potency [14] | Potency [8] | outcome [9] | outcome [15] | outcome [10] | outcome [11]

Nc1ccc([N+](=O)[O-])c(N)c1
active: Potency [1] 53.1 µM | Potency [5] 29.9 µM | Potency [13] 33.5 µM | Potency [16] 29.9 µM
inactive: Potency [12] | Potency [3] | outcome [4] | outcome [6] | Potency [7] | Potency [8] | outcome [9] | outcome [15] | outcome [10] | outcome [11]

Cc1cc(Cl)c(C)cc1Cl
inactive: outcome [2] | Potency [17] | Potency [3] | outcome [4] | Potency [5] | Potency [13] | outcome [6] | Potency [7] | Potency [14] | outcome [18] | Potency [16] | Potency [8] | outcome [9]

CCO[Si](CCCS)(OCC)OCC
inactive: Potency [1] | outcome [2] | Potency [3] | outcome [4] | Potency [5] | Potency [13] | outcome [6] | Potency [14] | outcome [18] | Potency [16] | Potency [8] | outcome [10] | outcome [11]

C=C(C)C(=O)OCCNC(C)(C)C
inactive: Potency [1] | outcome [2] | Potency [3] | outcome [4] | Potency [5] | Potency [13] | outcome [6] | Potency [7] | Potency [16] | Potency [8] | outcome [9] | outcome [10] | outcome [11]

CCCCCOC(=O)CCC
inactive: Potency [1] | outcome [2] | Potency [3] | outcome [4] | Potency [5] | Potency [13] | outcome [6] | Potency [7] | Potency [14] | Potency [16] | Potency [8] | outcome [9] | outcome [10]

CC(C)(C)OC(=O)c1ccc(O)cc1
inactive: Potency [1] | outcome [2] | outcome [4] | Potency [5] | Potency [13] | outcome [6] | Potency [16] | Potency [8] | outcome [9] | outcome [10] | outcome [11]
